Article PMC4336329 (PLoS ONE, 2015)
Screen size: about 310,000 compounds; about 14,000 (4.5%) showed an effect of 50% or more. The effect is printed as a negative number. The full list was thinned out, with strong results kept by preference.

Biological target: human ether-à-go-go-related gene (hERG) potassium channel (human, UniProt Q12809)
Experiment: primary screen, population patch clamp on CHO cells stably expressing hERG; higher = less effect of the substance
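Note: peak tail current of the secondary pulse compared with the same well before compound.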

Sequence of human ether-à-go-go-related gene (hERG) potassium channel (Q12809 whole entry, looked up): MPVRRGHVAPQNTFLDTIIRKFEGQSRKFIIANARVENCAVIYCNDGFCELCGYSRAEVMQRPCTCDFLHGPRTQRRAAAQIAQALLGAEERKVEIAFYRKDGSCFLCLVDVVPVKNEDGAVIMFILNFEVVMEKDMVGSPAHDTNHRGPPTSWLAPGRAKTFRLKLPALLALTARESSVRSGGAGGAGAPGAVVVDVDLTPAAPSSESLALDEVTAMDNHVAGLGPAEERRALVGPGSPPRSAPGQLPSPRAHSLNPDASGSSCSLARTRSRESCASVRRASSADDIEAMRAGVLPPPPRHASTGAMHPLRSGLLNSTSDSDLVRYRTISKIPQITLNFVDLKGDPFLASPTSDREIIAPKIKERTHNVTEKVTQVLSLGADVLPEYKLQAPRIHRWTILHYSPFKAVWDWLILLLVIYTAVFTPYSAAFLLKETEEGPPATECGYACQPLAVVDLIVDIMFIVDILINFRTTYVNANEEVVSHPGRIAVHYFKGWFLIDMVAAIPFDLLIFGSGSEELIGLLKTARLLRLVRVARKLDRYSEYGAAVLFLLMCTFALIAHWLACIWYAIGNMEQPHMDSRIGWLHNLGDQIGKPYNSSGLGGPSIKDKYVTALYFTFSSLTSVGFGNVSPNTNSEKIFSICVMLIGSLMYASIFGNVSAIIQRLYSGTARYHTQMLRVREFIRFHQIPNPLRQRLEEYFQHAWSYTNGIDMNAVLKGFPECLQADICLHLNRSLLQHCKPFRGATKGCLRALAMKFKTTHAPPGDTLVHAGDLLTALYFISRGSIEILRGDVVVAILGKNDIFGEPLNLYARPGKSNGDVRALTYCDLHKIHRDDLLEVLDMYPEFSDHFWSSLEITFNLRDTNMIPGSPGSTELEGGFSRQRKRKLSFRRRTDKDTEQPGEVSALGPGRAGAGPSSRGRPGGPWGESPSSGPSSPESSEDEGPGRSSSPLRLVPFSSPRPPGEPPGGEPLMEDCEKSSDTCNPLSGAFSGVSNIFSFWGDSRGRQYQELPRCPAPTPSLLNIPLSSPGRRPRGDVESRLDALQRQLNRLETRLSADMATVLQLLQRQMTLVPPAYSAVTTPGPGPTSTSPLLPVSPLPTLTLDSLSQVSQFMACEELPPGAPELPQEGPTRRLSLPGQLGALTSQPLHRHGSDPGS

| SMILES | hERG current change (%, negative = inhibition) at 10uM [%] |
| --- | --- |
| O=C(NCc1ccc(F)cc1)c1ccc(N2CCOCC2)c([N+](=O)[O-])c1 | -39.6 |
| Cc1ccc(SCC(=O)Nc2ccc(N3CCN(C)CC3)c(F)c2)cc1 | -64.4 |
| C=CCc1ccccc1OCC(O)CNC (stereo not drawn) | 12 |
| O=C(CN(Cc1ccco1)S(=O)(=O)c1cccs1)Nc1ccccc1C(F)(F)F | -32.8 |
| CCc1ccc2c(c1)Sc1ccccc1CC2N1CCN(C)CC1.CS(=O)(=O)O.O (stereo not drawn) | -69 |
| COc1ccc(-c2cn3cc(C(F)(F)F)cc(Cl)c3n2)cc1 | 9.73 |
| O=C(Cc1c[nH]c2ccccc12)NCc1ccc2c(c1)OCO2 | 19.4 |
| O=C(CCN1C(=O)c2ccccc2C1=O)NCc1ccccc1 | 10.2 |
| NC(=O)C1=C[C@H](C2CCCCC2)C[C@H](OCc2ccc(CO)cc2)O1 | 2.51 |
| COc1ccc(-c2cc(=O)oc3cc(OC(C)C(=O)NCCCn4ccnc4)ccc23)cc1 (stereo not drawn) | -50.8 |
| CC(C)(C)C(=O)N1CCN(c2ccc([N+](=O)[O-])cc2Cl)CC1 | -33.2 |
| CCOC(=O)Cn1c(=N)n(Cc2ccccc2F)c2ccccc21.Cl | -28.3 |
| CCNC(=O)/C(=C/c1cccc([N+](=O)[O-])c1)NC(=O)c1ccc(C)cc1 | -58.1 |
| CCOc1ccc(C(C)(N)C(=O)O)cc1 (stereo not drawn) | -2.39 |
| CCC(=O)c1c[nH]c(C(=O)NCc2ccccc2OC)c1 | -6.15 |
| COCCNC(=O)C1CC2Cn3c(nc4cc5ccccc5cc43)C2N1C (stereo not drawn) | -3.93 |
| CCN(CC)S(=O)(=O)c1cccc(NC(=O)COc2ccc(Cl)cc2Br)c1 | 2.59 |
| Cc1ccccc1OCc1nc(-c2ccc(NC(=O)c3ccco3)cc2)no1 | 5.41 |
| Brc1cccc(CNCc2cccs2)c1 | -10.2 |
| CCOC(=O)c1cnc(SCC(=O)NCc2ccco2)nc1N | -14.5 |
| CC1CN(C(=O)/C=C/c2ccc3c(c2)OCO3)CC(C)O1 (stereo not drawn) | -21 |
| CC(C)C(=O)Nc1ccc(N2CCN(C)CC2)c(F)c1 | 14.2 |
| CC(C(=O)O/N=C(\N)c1cccnc1)c1ccc([N+](=O)[O-])cc1 (stereo not drawn) | -56.8 |
| CN1CCN(c2ccccc2NC(=O)c2c(F)cccc2F)CC1 | -19.9 |
| Cc1c(CN2CCC(CO)(Cc3ccccc3)CC2)c2ccccc2n1C | -37.8 |
| C/C=C(\C)C(=O)NNC(=O)c1sc(-c2ccccc2)nc1C | 16 |
| CC[C@H]1C2C[C@H]3[C@@H]4N(C)c5ccccc5C45C[C@H](C2[C@H]5O)N3[C@@H]1O (stereo partly drawn) | -43.8 |
